Test results from PubChem BioAssay (NCATS).
Several values for one entry are separate records, joined by “and”; a condition that tells them apart may be missing. Identical values can stand only once. Inconclusive results are not listed. Activity calls are given as the source filed them. The call rests on the fitted dose curve; in most records, active means well fitted inhibition curve with a large enough effect; inconclusive means small, poorly fitted or top-dose-only effect; inactive means flat fitted curve, though single readings scatter.

Assays:
CRL-7250 = normal cell line; test: Cytotoxic Profiling of Annotated Libraries Using Quantitative High-Throughput Screening (AID 1296008); conditions: Five cell lines viability, CellTiter-Glo ATP luminescence, 48-72 h; max response: stronger effect = lower value; further: potency means the concentration at half of the fitted maximal effect; on max response: on the % scale 0 is the no-effect control and ±100 the full control effect
In short: (§1)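 Compounds were pin-transferred onto cells and incubated 48 or 72 hr at 37 degree Celsius, 95% humidity. CellTiter-Glo was added, plates sat 10 min at room temperature, then ATP-coupled luminescence was imaged as the viability read-out.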

HaCat [1] = test: as above; conditions: Five cell lines viability, CellTiter-Glo ATP luminescence, 48-72 h; max response: stronger effect = lower value
In short: as §1

KB-3-1 = test: as above; conditions: Five cell lines viability, CellTiter-Glo ATP luminescence, 48-72 h; max response: stronger effect = lower value
In short: as §1

NIH3T3 = test: as above; conditions: Five cell lines viability, CellTiter-Glo ATP luminescence, 48-72 h; max response: stronger effect = lower value
In short: as §1

MCC-13 = test: qHTS assay to identify novel small-molecules to repurpose for Merkel cell carcinoma treatment (AID 1296009); conditions: MCC and control cell lines, CellTiter-Glo viability, 72 h; series mostly up to 46 µM; further: potency means the concentration at half of the fitted maximal effect
In short: (§2)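 qHTS format: cells treated with library compounds in DMSO across 8 (NPC) or 11 (MIPE) concentrations. Readout after 72 hr at 37 degree celsius was CellTiter-Glo luminescence.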

MCC-26 = test: as above; conditions: MCC and control cell lines, CellTiter-Glo viability, 72 h; series mostly up to 46 µM
In short: as §2

MKL-1 = test: as above; conditions: MCC and control cell lines, CellTiter-Glo viability, 72 h; series mostly up to 46 µM
In short: as §2

MKL-2 = test: as above; conditions: MCC and control cell lines, CellTiter-Glo viability, 72 h; series mostly up to 46 µM
In short: as §2

HACAT [2] = test: as above; conditions: MCC and control cell lines, CellTiter-Glo viability, 72 h; at 44.8 µM (top of the series) unless noted
In short: as §2

HEK293 = test: Cytotoxic Profiling of Annotated Libraries Using Quantitative High-Throughput Screening (AID 1296008); conditions: Five cell lines viability, CellTiter-Glo ATP luminescence, 48-72 h; max response: stronger effect = lower value; further: potency means the concentration at half of the fitted maximal effect; on max response: on the % scale 0 is the no-effect control and ±100 the full control effect
In short: as §1

PAD = test: qHTS profiling for inhibitors of Plasmodium falciparum proliferation (AID 504749);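 further: 0% = DMSO vehicle and full inhibition = artemisinin control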; conditions: P. falciparum in erythrocytes, SYBR Green DNA, 72 h; series mostly up to 28.7 µM
In short: (§3)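 Parasite proliferation within erythrocytes, 72 h exposure. Endpoint: SYBR Green I fluorescence after overnight lysis at room temperature. Controls: 0.29 uM artemisinin, DMSO.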

PC15 = test: as above; conditions: P. falciparum in erythrocytes, SYBR Green DNA, 72 h; series mostly up to 28.7 µM
In short: as §3

PC26 = test: as above; conditions: P. falciparum in erythrocytes, SYBR Green DNA, 72 h; series mostly up to 28.7 µM
In short: as §3

PC49 = test: as above; conditions: P. falciparum in erythrocytes, SYBR Green DNA, 72 h; series mostly up to 28.7 µM
In short: as §3

TAB109 = test: as above; conditions: P. falciparum in erythrocytes, SYBR Green DNA, 72 h; series mostly up to 28.7 µM
In short: as §3

TAB113 = test: as above; conditions: P. falciparum in erythrocytes, SYBR Green DNA, 72 h; series mostly up to 28.7 µM
In short: as §3

TAB165 = test: as above; conditions: P. falciparum in erythrocytes, SYBR Green DNA, 72 h; series mostly up to 28.7 µM
In short: as §3

W2 = test: as above; conditions: P. falciparum in erythrocytes, SYBR Green DNA, 72 h; series mostly up to 28.7 µM
In short: as §3
Further: nearly all actives have a fitted effect of over 60% in size.

Nc1ncnc2nc(-c3ccc(N4CCOCC4)nc3)cc(-c3cccc(Br)c3)c12
inactive: max response (CRL-7250) 0.286% | max response (HaCat [1]) 3.01% | outcome (KB-3-1) | max response (NIH3T3) 1.04% | Potency (MCC-13) | Potency (MCC-26) | Potency (MKL-1) | Potency (MKL-2)

NC(=O)c1ccc(-c2nc(-c3ccc4c(c3)OCO4)c(-c3ccccn3)[nH]2)cc1
inactive: max response (CRL-7250) 3.54% | max response (KB-3-1) -0.83% | max response (NIH3T3) -25.4% | outcome (HACAT [2]) | Potency (MCC-13) | Potency (MCC-26) | Potency (MKL-1) | Potency (MKL-2)

COc1c(Cl)cc2c([nH]c3cnccc32)c1NC(=O)c1cccnc1C
inactive: outcome (CRL-7250) | outcome (HaCat [1]) | max response (KB-3-1) 9.41% | outcome (KB-3-1) | max response (NIH3T3) -6% and -16.3% | outcome (HACAT [2]) | Potency (MCC-13) | Potency (MCC-26) | Potency (MKL-1) | Potency (MKL-2)

Cc1ccccc1C(C(=O)NC1CCCC1)N(C(=O)Cn1cnc2ccccc21)c1cccc(F)c1 (stereo unspecified)
inactive: max response (CRL-7250) 1.73% | outcome (HaCat [1]) | max response (KB-3-1) 7.7% | outcome (NIH3T3) | outcome (HACAT [2]) | Potency (MCC-13) | Potency (MCC-26) | Potency (MKL-1) | Potency (MKL-2)

COc1ccc2c3n(c(=NC(=O)c4cccnc4)nc2c1OC)CCN3
active: Potency (HaCat [1]) 10.5 µM
inactive: max response (CRL-7250) -15.5% | max response (KB-3-1) -17.8% | Potency (MCC-13) | Potency (MKL-1) | Potency (MKL-2)

O=C(C=Cc1ccc(/C=C/C(=O)Nc2ccc(C3=NCCN3)cc2)cc1)Nc1ccc(C2=NCCN2)cc1
inactive: outcome (CRL-7250) | outcome (KB-3-1) | outcome (NIH3T3) | Potency (MCC-13) | Potency (MCC-26) | Potency (MKL-1) | Potency (MKL-2)

CCC(C)N(C)C(=O)c1cc2ccccc2c(-c2ccccc2Cl)n1 (stereo unspecified)
inactive: max response (CRL-7250) 0.969% | outcome (HaCat [1]) | max response (KB-3-1) 3.08% | max response (NIH3T3) -14% | outcome (HACAT [2]) | Potency (MCC-13) | Potency (MCC-26) | Potency (MKL-1) | Potency (MKL-2)

Cc1c(CCOc2ccc(C(=O)O)cc2)c2cc(Cl)ccc2n1C(c1ccccc1)c1ccccc1
inactive: max response (CRL-7250) -5.22% | max response (HaCat [1]) 0.869% | max response (KB-3-1) -12.2% | max response (NIH3T3) -32.3% | Potency (MCC-13) | Potency (MCC-26) | Potency (MKL-1) | Potency (MKL-2)

Oc1cccc(-c2nc(N3CCOCC3)c3oc4ncccc4c3n2)c1
active: Potency (CRL-7250) 0.0762 µM | Potency (HEK293) 0.171 µM | Potency (NIH3T3) 762 nM

O=C(C1CC1)N1CC[C@@H](Cn2c(-c3ccc(-c4ccc5occc5c4)cc3)nc3cnccc32)C1
inactive: outcome (CRL-7250) | max response (HaCat [1]) -11.7% | max response (KB-3-1) 3.71% | max response (NIH3T3) 1.4% | Potency (MCC-13) | Potency (MCC-26) | Potency (MKL-1) | Potency (MKL-2)

COc1cc2nccc(Oc3ccc(NC(=O)NC4CC4)c(Cl)c3)c2cc1C(N)=O
inactive: max response (HaCat [1]) -5.23% and -15.3% | outcome (KB-3-1)
active: Potency (CRL-7250) 0.92 µM | Potency (NIH3T3) 14.8 µM and 4.11 µM | Potency (MKL-1) 2.64 µM | Potency (MKL-2) 9.35 µM

O=S(=O)(N=Cc1c(O)ccc2ccccc12)c1cccs1
inactive: max response (CRL-7250) -0.432% | max response (HaCat [1]) -24.1% | max response (KB-3-1) 0.0321% | outcome (NIH3T3) | Potency (MCC-13) | Potency (MCC-26) | Potency (MKL-1) | Potency (MKL-2)

COc1ccc(C2=N[C@H](c3ccc(Cl)cc3)[C@H](c3ccc(Cl)cc3)N2C(=O)N2CCNC(=O)C2)c(OC(C)C)c1
inactive: Potency (MCC-13)
active: Potency (CRL-7250) 3.32 µM | Potency (HEK293) 11.8 µM | Potency (MKL-1) 9.35 µM

Cc1cc([C@@H](C)Nc2ccccc2C(=O)O)c2nc(N3CCOCC3)cc(=O)n2c1
active: Potency (CRL-7250) 3.82 µM | Potency (HEK293) 19.1 µM | Potency (NIH3T3) 12100 nM
inactive: Potency (MCC-13) | Potency (MKL-1)

CN(C)c1ccc(C2Nc3ccc4ccccc4c3C3=C2C(=O)CC(C)(C)C3)cc1Br (stereo unspecified)
inactive: max response (CRL-7250) -23.7% and -20.8% | max response (HaCat [1]) -24.3% and -7.34% | max response (KB-3-1) 1.11% and -17.2% | max response (NIH3T3) -6.99% and -2.22% | Potency (MCC-13) | Potency (MKL-1) | Potency (MKL-2)

Nc1nc2ccc(OC(F)(F)F)cc2s1
inactive: Potency (PAD) | Potency (PC15) | Potency (PC26) | Potency (PC49) | Potency (TAB109) | Potency (TAB113) | Potency (TAB165) | Potency (W2) | outcome (CRL-7250) | max response (HaCat [1]) -58.3% | outcome (HaCat [1]) | max response (KB-3-1) -6.76% | max response (NIH3T3) -3.98% | outcome (HACAT [2]) | Potency (MCC-13) | Potency (MCC-26) | Potency (MKL-1) | Potency (MKL-2)

C[C@]12CCC(=O)C=C1CC[C@@H]1[C@@H]2[C@@H](O)C[C@@]2(C)[C@H]1CC[C@]2(O)C(=O)CO
inactive: max response (CRL-7250) 3.48% | max response (HEK293) -3.59% | max response (NIH3T3) 1.04% | Potency (MCC-13) | Potency (MCC-26) | Potency (MKL-1) | Potency (MKL-2)
